In PubChem BioAssay (NCI):
About 83,000 compounds went through this panel and 20% of them were active in at least one assay; those are over-represented in the sample as a whole.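 Interpretation: 100, growth as untreated; towards 0, rising growth inhibition; 0, no net growth; 0 to -100, cell death. Compounds scoring below 10 were considered active.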 Values without a mark were called inactive. Calls of active or inactive are those of the source.

Columns and labels:
Assay in all cases: NCI-60 one-dose screen, 48 h (100 = growth as untreated, 0 = no growth, -100 = all killed)
Settings in all cases: 10 µM unless noted
NCI-H23 lung = test system: NCI-H23 lung
NCI-H226 lung = test system: NCI-H226 lung
NCI-H322M lung = test system: NCI-H322M lung
HOP-62 NSCLC = test system: HOP-62 NSCLC
NCI-H460 lung = test system: NCI-H460 lung
HOP-92 NSCLC = test system: HOP-92 NSCLC
NCI-H522 lung = test system: NCI-H522 lung
A549/ATCC NSCLC = test system: A549/ATCC NSCLC
786-0 renal = test system: 786-0 renal
COLO 205 colon = test system: COLO 205 colon
DU-145 prostate = test system: DU-145 prostate
MALME-3M melanoma = test system: MALME-3M melanoma
MDA-MB-231 breast = test system: MDA-MB-231 breast
RXF 393 renal = test system: RXF 393 renal
SF-268 CNS = test system: SF-268 CNS
SF-295 CNS = test system: SF-295 CNS
SF-539 CNS = test system: SF-539 CNS
UACC-257 melanoma = test system: UACC-257 melanoma
M14 melanoma = test system: M14 melanoma

| SMILES | growth (NCI-H23 lung) | growth (NCI-H226 lung) | growth (NCI-H322M lung) | growth (HOP-62 NSCLC) | growth (NCI-H460 lung) | growth (HOP-92 NSCLC) | growth (NCI-H522 lung) | growth (A549/ATCC NSCLC) | growth (786-0 renal) | growth (COLO 205 colon) | growth (DU-145 prostate) | growth (MALME-3M melanoma) | growth (MDA-MB-231 breast) | growth (RXF 393 renal) | growth (SF-268 CNS) | growth (SF-295 CNS) | growth (SF-539 CNS) | growth (UACC-257 melanoma) | growth (M14 melanoma) |
| --- | --- | --- | --- | --- | --- | --- | --- | --- | --- | --- | --- | --- | --- | --- | --- | --- | --- | --- | --- |
| CN(C)c1ccc(N=Nc2ccccn2)c(O)c1 | 16.1% | 14.4% | 21.9% | 7.8% (active) | 5.5% (active) | 57.9% | 27.1% | 11.8% | 15% | 17.3% | 21.6% | 13.8% | 36.7% | 46.3% | 14.6% | 19.9% | 0.733% (active) | -9.35% (active) | -2.06% (active) |
| O=c1oc2c(C(F)(F)F)cccc2cc1-c1csc(Nc2ccc(OCCF)cc2)n1 | 24.2% | 17.3% | 31% | 22.5% | 4.07% (active) | 27.4% | -42.9% (active) | 18.1% | 9.77% (active) | -71.8% (active) | 2.54% (active) | 66.2% | 9.58% (active) | 22.5% | 23.3% | 4.4% (active) | -28.6% (active) | 55.2% | 4.98% (active) |
| CC(=O)O[C@H]1C(=O)[C@@]2(C)[C@H]([C@H](OC(=O)c3ccccc3)[C@]3(O)C[C@H](OC(=O)[C@H](OC(=O)CCC(=O)OC4CCC(S/N=C(N)/N=C(\N)N(C)C)CC4)[C@@H](NC(=O)c4ccccc4)c4ccccc4)C(C)=C1C3(C)C)[C@]1(OC(C)=O)CO[C@@H]1C[C@@H]2O (some centres undefined) | 39.3% | 75.6% | 17.8% | 29.7% | 7.58% (active) | 54.9% | -25.7% (active) | 28.5% | 33.3% | -8.92% (active) | 0.0949% (active) | 66.8% | 22.8% | 10.6% | 38.1% | -10.5% (active) | -19.7% (active) | 58% | 30.1% |
| COc1ccccc1Nc1nc(-c2cc3cccc(C(F)(F)F)c3oc2=O)cs1 | 18.6% | 13.4% | 33% | 25.3% | 4.14% (active) | 26.9% | -16.5% (active) | 17.1% | 20.8% | -50.3% (active) | 7% (active) | 78.2% | 19.1% | 26.7% | 26.2% | 3.82% (active) | -32.9% (active) | 57.1% | 13.5% |
| N#Cc1nnn(-c2ccc(S(N)(=O)=O)cc2)c1NC(=O)CCl | 100% | 95.5% | 93.4% | 92.2% | 104% | 96.1% | 95% | 92.9% | 98% | 110% | 107% | 102% | 102% | 109% | 97.6% | 98.2% | 98.8% | 89% | 95.4% |
| Cc1nc(Nc2ccc(F)c(Cl)c2)sc1C(=O)O | 15.7% | 26.9% | 54.3% | 27.3% | 18.1% | -23.8% (active) | -9.27% (active) | 12.9% | 19.6% | 5.72% (active) | 28.2% | 30.8% | -19.8% (active) | 15.4% | 29.3% | 15.2% | 24.4% | 4.37% (active) | 19.2% |
| COc1cc(C)c(C2C(C#N)=C(N)Oc3n[nH]c(-c4cccs4)c32)cc1C(C)C (centres undefined) | 93.9% | 101% | 108% | 96.8% | 107% | 99.7% | 91.2% | 86.7% | 103% | 118% | 108% | 121% | 107% | 99.5% | 101% | 101% | 104% | 90.4% | 105% |
| CC(=O)c1cc2c(N)c(C(=O)Nc3cccc(F)c3C)sc2nc1C | 94.2% | 88% | 95.7% | 73.8% | 83.1% | 73.1% | 82.1% | 56.5% | 92.1% | 74.3% | 99.1% | 94% | 82.1% | 96.6% | 94.3% | 82.4% | 93.5% | 74.5% | 65.2% |
| CCOC(=O)c1cc(C(=O)c2ccc(O)c(O)c2)n2ccc(-c3ccn4c(C(=O)c5ccc(O)c(O)c5)cc(C(=O)OCC)c4c3)cc12 | 96.7% | 107% | 94.3% | 99.7% | 101% | 45.7% | 82.7% | 92.3% | 87% | 102% | 93.8% | 105% | 52.6% | 86.5% | 88.5% | 102% | 92.5% | 100% | 93.2% |
| COc1ccc2c(c1)CC/C(=C\c1cncc(Br)c1)C2=O | 92.7% | 111% | 106% | 90% | 103% | 84.4% | 55.7% | 95.3% | 92.7% | 106% | 102% | 106% | 94.5% | 98.4% | 97.1% | 94.5% | 93.2% | 112% | 92.9% |
| CC(=O)c1cc2c(N)c(C(=O)Nc3cccc4ccccc34)sc2nc1C | 34.6% | 81.3% | 45.4% | 38.9% | 7.21% (active) | 61.6% | 13% | 22% | 31.6% | -27% (active) | 15.5% | 56.2% | 26.2% | 10.4% | 56.3% | 19.8% | -15% (active) | 59.8% | 3.93% (active) |
| COc1cc(C(=O)/C=C/c2cccnc2Nc2ccc(Cl)cc2)cc(OC)c1OC | -17.5% (active) | -82.7% (active) | 9.66% (active) | -68.6% (active) | 4.24% (active) | -54.5% (active) | -58.4% (active) | -29.2% (active) | -83.4% (active) | -81.4% (active) | -59.2% (active) | -48.1% (active) | -50.7% (active) | -85.7% (active) | -87.7% (active) | 7.32% (active) | -80.2% (active) | -63.5% (active) | -47.4% (active) |
| Cc1cc(N2CCCCCC2)nc(NC2CCCC(Nc3ccnc4cc(Cl)ccc34)C2)n1 (centres undefined) | -50.8% (active) | -61.3% (active) | -70.9% (active) | -83% (active) | -82.2% (active) | -82% (active) | -72% (active) | -68.3% (active) | -96.3% (active) | -80.1% (active) | -70.7% (active) | -89% (active) | -88.5% (active) | -81% (active) | -70% (active) | -85.1% (active) | -92.1% (active) | -78.9% (active) | -86.5% (active) |
| Clc1ccc2c(NCCNc3nc(N4CCOCC4)nc4ccccc34)ccnc2c1 | 44% | -22.5% (active) | 15.9% | -37.1% (active) | -29.3% (active) | -41.6% (active) | -70.6% (active) | 5.31% (active) | -39.9% (active) | -67.5% (active) | 29.9% | -50.9% (active) | -56% (active) | -39.4% (active) | 11.5% | -83% (active) | -80.2% (active) | 90.5% | -65.5% (active) |
| COc1cc(-c2nn(-c3ccc(C(=O)O)cc3)cc2C(=O)O)ccc1O | 63% | 102% | 98.5% | 61.6% | 61.9% | 58.8% | 12% | 78.2% | 78.3% | 113% | 89.3% | 57.1% | 93.3% | 91.5% | 70.3% | 94.4% | 47.7% | 103% | 33.5% |
| Clc1ccc2c(NCCCCNc3nc(N4CCCCC4)nc4ccccc34)ccnc2c1 | 53.1% | 35.8% | 6.86% (active) | -11.1% (active) | 6.3% (active) | -35.3% (active) | -18.6% (active) | 16.2% | -90.3% (active) | -64.5% (active) | 27.6% | -81.8% (active) | -51.3% (active) | -62.8% (active) | 19.9% | -54.8% (active) | -86.7% (active) | -83.5% (active) | -84.6% (active) |
